Mito fusion act: blocks mitochondrial division or promotes mitochondrial fusion | S. cerevisiae fusion-defective mutant growth rescue, CellTiterGlo 48 h | Potency, µM (titrated, usually from 46.1 µM), without a hit: top-dose growth rescue (activation), most hits filed as activators | 320,000 compounds, 0.23% hits; note: % of control where 0% means no effect; nearly all actives have a fitted effect of over 45% in size
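Compounds are tested for their ability to restore growth of mitochondrial fusion-defective yeast strains at non-permissive 37C in YPEG medium over 48 hours. Viability is quantified by luciferase luminescence.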
TDP43 rescue: TDP-43 toxicity inhibition in yeast; TDP-43 expressing yeast growth rescue, BacTiter-Glo, 24 h; Potency, µM (doses to about 46.1 µM), for the others: at the highest dose growth rescue (activation), hits mostly activators; 410,000 compounds, 1.8% hits; AID 652104; note: % of control where 0% means no effect; nearly all actives have a fitted effect of over 50% in size
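Luminescence from BacTiter-Glo reports growth of TDP-43-expressing yeast after 24 hr at 30 deg C with compound. Cells were raffinose-pregrown to mid-log, then seeded in galactose medium at OD600=0.02.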
FUS yeast rescue: rescues growth of FUS-expressing yeast. 390,000 compounds, 0.24% hits. AID 1347120. S. cerevisiae FUS-expressing, growth rescue, OD600, 24 h. Potency, µM (highest dose often 76.6 µM), hits mostly activators;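 note: plate controls were DMSO vehicle for no effect and reference control for full effect; nearly all actives have a fitted effect of over 55% in size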
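Quantitative HTS measuring growth restoration of FUS-toxic yeast. Galactose-induced cells (OD 0.005) were exposed 24hr at 30C to compounds at several concentrations, then absorbance at 600 nm was recorded.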
Abeta yeast res: A-beta toxicity reversal in yeast; yeast expressing A-beta42, growth rescue, OD600, 48 h; response scale: 0% DMSO, 100% iron-clioquinol control; Potency, µM (titrated, usually from 46.1 µM), usual class: activators; 410,000 compounds, 0.063% hits; AID 1347071; note: nearly all actives have a fitted effect of over 55% in size
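Yeast growth medium received pinned compounds, then yeast cells expressing toxic A-beta were added; plates incubated at 30 C for 48 hr. Growth read as absorbance at 600 nm, normalized to DMSO and equimolar FeCl3 plus clioquinol controls.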
aSyn rescue: rescues yeast growth from alpha-synuclein toxicity. Yeast expressing alpha-synuclein, growth rescue, BacTiter-Glo, 24 h. Potency, µM (highest dose often 46.1 µM), inactives show top-dose growth rescue (activation), usual class: activators. 370,000 compounds, 0.14% hits; note: % of control where 0% means no effect; nearly all actives have a fitted effect of over 65% in size
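Galactose-induced alpha-syn yeast (OD600=0.02, raffinose-pregrown) + pinned cpd, 24 hr, 30 deg C; growth by BacTiter-Glo luminescence. Growth restoration scores as activation.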
* = called active by the depositor. Rows were chosen to be rich in hits. Some 2.2% of all compounds tested hit in one or more screens of this group. Calls come from the whole dose curve; as a rule, active = well fitted curve in the direction sought with a large enough effect; inconclusive = small, poorly fitted or top-dose-only effect, or another doubt; inactive = no such curve, though single readings can be large; an effect the other way counts as inactive or inconclusive. Potency is the fitted concentration of half-maximal effect.

Screening CCNc1nc(NCC)n2c(SC(C(=O)Nc3cc(C)ccc3C)c3ccccc3)nnc2n1 (stereo not drawn) returned Mito fusion act -2%, TDP43 rescue -8%, FUS yeast rescue 32µM*, Abeta yeast res inactive and aSyn rescue -4%.
Screening CCOc1nc(OCC)nc(N2CCC(C)CC2)n1 returned Mito fusion act 12%, TDP43 rescue 10%, FUS yeast rescue inactive, Abeta yeast res inactive and aSyn rescue 1%.
For COc1ccccc1NC(=O)C(=O)c1cc(C)n(-c2cc(C)cc(C)c2)c1C the results were TDP43 rescue 3%, FUS yeast rescue inactive and Abeta yeast res inactive.
Screening CCOc1cc2c(cc1O)C(=NO)CC1C2CCC2(C)C(O)CCC12 (stereo not drawn) returned TDP43 rescue 21%, Abeta yeast res inactive and aSyn rescue 17%.
`CCC(=O)N1CCc2cc(CNS(=O)(=O)c3ccc(Cl)s3)ccc21` gave TDP43 rescue 13µM*, FUS yeast rescue inactive and Abeta yeast res inactive.
For Cc1ccc2c(c1C)NC(=O)CC2c1ccc(Cl)cc1Cl (stereo not drawn) the results were TDP43 rescue 35µM*, FUS yeast rescue inactive and Abeta yeast res inactive.
CCOC(=O)[C@]12CCCC=C1N(CCC1=CCCCC1)C(=O)[C@H](CC(=O)NCCC(C)C)C2 was read as TDP43 rescue 25µM*, FUS yeast rescue inactive, Abeta yeast res inactive and aSyn rescue -18%.
For COc1cc2c(NC3CCN(C)CC3)nc(N3CCCN(C)CC3)nc2cc1OCCCCN(C)C the results were aSyn rescue 3%.
Screening COc1ccc(NC(=O)Nc2ccccc2SC)c(OC)c1 returned Mito fusion act -7%, TDP43 rescue -11%, FUS yeast rescue inactive, Abeta yeast res inactive and aSyn rescue 0%.
`COc1ccccc1Cc1c(-c2ccco2)nc2c(C)cc(Br)cn12` gave TDP43 rescue inconclusive, FUS yeast rescue inactive, Abeta yeast res inactive and aSyn rescue -71%.
Screening C=CCn1c(C)cc(C(=O)CSc2nc3ccccc3o2)c1C returned Mito fusion act -1%, TDP43 rescue 22µM*, FUS yeast rescue inactive, Abeta yeast res inactive and aSyn rescue 5%.
For O=C(NCc1ccccc1)C(c1ccc(C(F)(F)F)cc1)n1c(=O)c(-c2cc3ccccc3[nH]2)nc2ccccc21 (stereo not drawn) the results were TDP43 rescue 0%, FUS yeast rescue inconclusive, Abeta yeast res inconclusive and aSyn rescue 7.1µM*.
CCN(CC)c1cc(C)c2cc(NC(=O)/C=C/c3ccccc3Cl)ccc2n1 was read as TDP43 rescue inconclusive, FUS yeast rescue inconclusive and Abeta yeast res inactive.
For CC(C)(C)C(O)C(Cc1ccccc1Cl)n1cncn1 (stereo not drawn) the results were Mito fusion act 10µM*, TDP43 rescue 35µM*, FUS yeast rescue inactive, Abeta yeast res inactive and aSyn rescue 14%.
For COc1ccc(C2C=C(C34CC5CC(CC(C5)C3)C4)NC(=S)N2)cc1 (stereo not drawn) the results were Mito fusion act 11µM*, TDP43 rescue 16%, FUS yeast rescue inactive, Abeta yeast res inconclusive and aSyn rescue 10%.
Screening O=C(NC1CCCCN(Cc2cccc(C(F)(F)F)c2)C1=O)c1c(F)cccc1F (stereo not drawn) returned FUS yeast rescue inactive.
COC(=O)c1cc2occc2n1Cc1nc(-c2cccc(Br)c2)oc1C was read as TDP43 rescue 8%, FUS yeast rescue inactive and Abeta yeast res inactive.
`c1ccc(-n2nnnc2-c2cnc(-c3cccnc3)nc2-c2cccs2)cc1` gave Mito fusion act -1%, TDP43 rescue 32µM*, FUS yeast rescue inconclusive, Abeta yeast res inactive and aSyn rescue 8%.
Screening COc1cccc(CNc2nc3cc(-c4cccc(Cl)c4)sc3c(=O)n2C)c1 returned TDP43 rescue 10%, FUS yeast rescue inactive, Abeta yeast res inactive and aSyn rescue -1%.
`COc1ccc(NC(=O)c2ccc3c(c2)N(Cc2cccc(Cl)c2)C(=O)c2ccccc2S3(=O)=O)cc1Cl` gave TDP43 rescue 21%, FUS yeast rescue inactive, Abeta yeast res inactive and aSyn rescue 4%.
`CCOc1cc(C(=O)Nc2ccc(-c3nc4cc(C)ccc4o3)cc2)cc(OCC)c1OCC` gave TDP43 rescue inconclusive, FUS yeast rescue inactive and Abeta yeast res inactive.
For c1ccc2c(c1)OCCOCCOCCOCCOCCOc1ccccc1OCCOCCOCCO2 the results were Mito fusion act 26%, TDP43 rescue -12%, FUS yeast rescue inactive, Abeta yeast res inactive and aSyn rescue -11%.
Screening COc1ccc(OC)c(-c2csc(NC(=O)Cc3ccccc3)n2)c1 returned Mito fusion act 15%, TDP43 rescue inconclusive, FUS yeast rescue inactive, Abeta yeast res inactive and aSyn rescue -6%.
Screening O=C(CCCn1c2ccccc2c(=O)c2ccccc21)Nc1cccc(Cl)c1 returned TDP43 rescue 35µM*, FUS yeast rescue inconclusive and Abeta yeast res inactive.
O=C(Cc1cccs1)Nc1ccc(S(=O)(=O)Nc2ncccn2)cc1 was read as Mito fusion act -1%, TDP43 rescue -1%, FUS yeast rescue 10µM*, Abeta yeast res inactive and aSyn rescue -14%.
`O=C(Nc1nccs1)c1ccc(CSc2ccccc2)o1` gave Mito fusion act 8%, TDP43 rescue 11µM*, FUS yeast rescue inactive, Abeta yeast res inactive and aSyn rescue -18%.
For Cc1ccccc1N=C(NOCc1ccccc1)c1nonc1N the results were Mito fusion act 22µM*, TDP43 rescue 20%, FUS yeast rescue inactive, Abeta yeast res inconclusive and aSyn rescue -8%.
Screening CCc1ccc(OCC(=O)N(Cc2ccco2)Cc2ccco2)cc1 returned TDP43 rescue 5%, FUS yeast rescue inactive and Abeta yeast res inactive.
Screening Cc1[nH]n(-c2ccccc2)c(=O)c1/C=N/NC(=O)c1ccccc1F returned Mito fusion act -8%, TDP43 rescue inconclusive, FUS yeast rescue inactive, Abeta yeast res 10µM* and aSyn rescue 9%.
